PubChem BioAssay
A number with no mark means an inactive call. For some assays here: Measured potencies and affinities stand elsewhere. Activity calls are given as the source filed them. Unless noted, how the calls were made is not given here.

How the values were obtained:
[1] = antimalarial activity against Dd2 strain (AID 2302;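 active means growth inhibition above 50% at the single 2 µM test dose, taken to imply half-maximal potency below 2 µM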;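 further: 0% = DMSO untreated growth and 100% = chloroquine plus artemisinin killed control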); conditions: P. falciparum Dd2 in RBCs, LDH growth readout, 72 h; at 2 µM; stronger effect = higher value
[2] = HepG2 cytotoxicity, primary screen, cytotoxicity control for P. falciparum antimalarial project, cell-based, ATP luminescence (AID 2303;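 active means inhibition above 50%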;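 further: 0% = DMSO wells and 100% = digitonin-killed cells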); conditions: HepG2 viability, 24-48 h, at 10 µM, stronger effect = higher value
[3] = target: L-lactate dehydrogenase (Plasmodium falciparum (isolate CDC / Honduras)) (UniProt Q27743); test: PfLDH activity inhibition – cell lysate, 3D7 strain, counter-screen for P. falciparum growth inhibition project (AID 2304);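 further: 0% = vehicle and 100% = reference inhibitor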; conditions: P. falciparum 3D7 crude extract, LDH APAD/NBT absorbance; at 2 µM; stronger effect = higher value
Chain of L-lactate dehydrogenase (Plasmodium falciparum (isolate CDC / Honduras)) (Q27743 whole entry, looked up): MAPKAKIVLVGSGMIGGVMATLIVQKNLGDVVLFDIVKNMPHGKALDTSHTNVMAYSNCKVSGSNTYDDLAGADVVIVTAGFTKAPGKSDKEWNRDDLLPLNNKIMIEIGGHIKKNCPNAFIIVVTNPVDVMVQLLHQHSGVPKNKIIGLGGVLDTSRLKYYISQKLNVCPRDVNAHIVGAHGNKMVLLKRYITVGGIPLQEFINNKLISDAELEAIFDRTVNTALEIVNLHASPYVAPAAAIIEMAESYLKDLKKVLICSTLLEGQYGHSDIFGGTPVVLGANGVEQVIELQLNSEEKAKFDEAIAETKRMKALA

[4] = inhibition of 3D7 malaria parasite growth – strain 3D7 (AID 2306);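 further: 0% = DMSO wells and 100% = chloroquine plus artemisinin control wells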; conditions: P. falciparum 3D7 erythrocytic growth, LDH absorbance, 72 h; at 2 µM; stronger effect = higher value
[5] = target: Calcium-dependent protein kinase 1 (Plasmodium falciparum (isolate 3D7)) (UniProt P62344); test: PfCDPK1 kinase inhibitors, biochemical, TCAMS library (AID 1159585; cut-off not given, nearly all actives have IC50 up to about 0.98 µM;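 further: inhibitors leave more ATP so luminescence rises with inhibition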); conditions: recombinant PfCDPK1, Kinase-Glo ATP depletion luminescence
Chain of Calcium-dependent protein kinase 1 (Plasmodium falciparum (isolate 3D7)) (P62344 whole entry, looked up): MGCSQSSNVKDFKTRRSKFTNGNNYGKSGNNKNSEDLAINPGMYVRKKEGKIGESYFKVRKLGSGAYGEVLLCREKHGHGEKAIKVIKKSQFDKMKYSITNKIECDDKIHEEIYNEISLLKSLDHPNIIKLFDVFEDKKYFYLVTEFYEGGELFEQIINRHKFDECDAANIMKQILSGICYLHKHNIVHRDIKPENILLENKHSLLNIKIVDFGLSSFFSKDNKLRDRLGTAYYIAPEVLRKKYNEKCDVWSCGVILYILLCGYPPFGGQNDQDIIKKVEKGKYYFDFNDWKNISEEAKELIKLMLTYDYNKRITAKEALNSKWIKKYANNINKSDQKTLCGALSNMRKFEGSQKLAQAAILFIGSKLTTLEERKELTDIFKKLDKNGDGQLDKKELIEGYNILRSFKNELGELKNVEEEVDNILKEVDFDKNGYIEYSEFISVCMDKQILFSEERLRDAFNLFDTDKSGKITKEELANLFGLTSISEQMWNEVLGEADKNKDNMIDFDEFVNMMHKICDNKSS

[6] = target: Plasmodium falciparum protein kinase 6 (PK6, PF3D7_1337100) (UniProt Q8IDW1); test: PfPK6 kinase inhibitors, biochemical, TCAMS library (AID 1159586); conditions: recombinant PfPK6, Kinase-Glo ATP depletion luminescence
Chain of Plasmodium falciparum protein kinase 6 (PK6, PF3D7_1337100) (Q8IDW1 1-305): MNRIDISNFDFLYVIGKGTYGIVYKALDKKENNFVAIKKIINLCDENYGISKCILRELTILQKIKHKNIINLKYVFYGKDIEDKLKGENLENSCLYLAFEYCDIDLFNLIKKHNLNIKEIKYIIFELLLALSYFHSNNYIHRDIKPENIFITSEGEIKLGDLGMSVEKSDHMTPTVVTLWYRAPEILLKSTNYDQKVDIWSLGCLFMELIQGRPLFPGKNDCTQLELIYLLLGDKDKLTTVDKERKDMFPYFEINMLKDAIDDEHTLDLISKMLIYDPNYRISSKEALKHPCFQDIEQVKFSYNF

[7] = target: Protein kinase 7 (PK7), Plasmodium falciparum 3D7 (PF3D7_0213400) (UniProt Q7YTF7); test: inhibition of Plasmodium PK7 catalytic activity – biochemical, TCAMS antimalarial set, Kinase-Glo luminescence (AID 1159587); conditions: recombinant PfPK7, Kinase-Glo ATP depletion luminescence
Chain of Protein kinase 7 (PK7), Plasmodium falciparum 3D7 (PF3D7_0213400) (Q7YTF7 1-343): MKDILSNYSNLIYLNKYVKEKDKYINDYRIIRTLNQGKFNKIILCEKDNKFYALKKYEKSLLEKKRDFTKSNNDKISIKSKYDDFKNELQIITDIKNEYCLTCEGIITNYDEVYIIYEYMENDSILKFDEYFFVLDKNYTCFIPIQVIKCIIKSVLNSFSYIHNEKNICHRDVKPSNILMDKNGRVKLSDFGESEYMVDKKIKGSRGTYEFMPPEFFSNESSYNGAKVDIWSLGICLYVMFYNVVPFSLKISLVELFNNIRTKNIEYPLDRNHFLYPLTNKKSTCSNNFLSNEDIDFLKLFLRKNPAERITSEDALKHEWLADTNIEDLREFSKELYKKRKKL

[8] = target: Calcium-dependent protein kinase 4 (Plasmodium falciparum (isolate 3D7)) (UniProt Q8IBS5); test: PfCDPK4 kinase inhibitors, biochemical, TCAMS library (AID 1159588; cut-off not given, nearly all actives have IC50 up to about 0.91 µM); conditions: recombinant PfCDPK4, Kinase-Glo ATP depletion luminescence
Chain of Calcium-dependent protein kinase 4 (Plasmodium falciparum (isolate 3D7)) (Q8IBS5 whole entry, looked up): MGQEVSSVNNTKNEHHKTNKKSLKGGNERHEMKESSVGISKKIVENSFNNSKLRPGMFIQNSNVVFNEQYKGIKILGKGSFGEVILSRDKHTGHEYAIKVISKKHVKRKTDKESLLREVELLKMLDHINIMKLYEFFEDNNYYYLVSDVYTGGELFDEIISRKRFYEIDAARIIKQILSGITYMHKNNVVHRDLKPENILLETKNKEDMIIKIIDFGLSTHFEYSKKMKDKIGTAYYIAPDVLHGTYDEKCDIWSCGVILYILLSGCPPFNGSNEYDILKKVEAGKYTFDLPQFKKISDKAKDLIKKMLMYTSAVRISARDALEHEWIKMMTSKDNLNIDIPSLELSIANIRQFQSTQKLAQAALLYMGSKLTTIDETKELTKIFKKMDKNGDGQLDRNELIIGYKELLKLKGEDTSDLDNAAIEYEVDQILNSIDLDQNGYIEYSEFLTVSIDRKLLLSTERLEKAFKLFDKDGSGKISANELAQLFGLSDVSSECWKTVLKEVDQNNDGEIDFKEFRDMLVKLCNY

Row | SMILES | growth inhibition [1] | inhibition [2] | inhibition [3] [%] | growth inhibition [4] | outcome [5] | outcome [6] | outcome [7] | outcome [8]
1 | N#Cc1ccc(N(CCOc2ccc3c(c2)CCC(=O)N3)Cc2ccccc2C(F)(F)F)cc1C(F)(F)F | 64% (active) | 19% | 1 | 98% (active) | inactive | inactive | inactive | inactive
2 | O=C(/C=C/c1ccc(-c2nc3ccc(Cl)cc3[nH]2)cc1)NC1CCN(Cc2ccccc2)CC1 | 92% (active) | 3% | 0 | 100% (active) | inactive | inactive | inactive | inactive
3 | CCCCC(CCCC)CN1C(=O)C(c2ccccc2)(c2ccccc2)N=C1N | 96% (active) | 28% | -3 | 96% (active) | inactive | inactive | inactive | inactive
4 | Cc1c(Cl)cccc1NC(=S)NN=Cc1ccccn1 | 85% (active) | 58% (active) | 5 | 99% (active) | inactive | inactive | inactive | inactive
5 | Cc1cc2nc(-c3ccc(/C=C/C(=O)NCCc4ccccc4)cc3)[nH]c2cc1C | 13% | 3% | 1 | 98% (active) | inactive | inactive | inactive | inactive
6 | COc1cc2nc(N3CCC(c4ccccc4)CC3)nc(NCc3ccc(=O)[nH]c3)c2cc1OC | 58% (active) | 12% | 0 | 100% (active) | inactive | inactive | inactive | inactive
7 | CCCCc1cc(NCC)nc(Nc2ccc(F)cc2)n1 | 56% (active) | 33% | -1 | 98% (active) | inactive | inactive | inactive | inactive
8 | CO/C(=C\C=C\c1cc2cc(Cl)c(Cl)cc2[nH]1)C(=O)NCCCNC12CC3CC(CC(C3)C1)C2 | 76% (active) | 29% | -2 | 99% (active) | inactive | inactive | inactive | inactive
9 | NC1=NC(c2ccccc2)(c2ccccn2)C(=O)N1CCCc1ccccc1 (stereo not given) | 64% (active) | -1% | -2 | 85% (active) | inactive | inactive | inactive | inactive
10 | CC(Cc1ccc(OCCCCOc2ccccc2)cc1)NCCc1ccc(Oc2ccccc2)cc1 (stereo not given) | 95% (active) | 99% (active) | 5 | 89% (active) | inactive | inactive | inactive | inactive
11 | CC(=O)c1ccc2nc[nH]c(=O)c2c1 | 99% (active) | 79% (active) | -1 | 96% (active) | inactive | inactive | inactive | inactive
12 | Nc1ncc(-c2cccc(OCc3ccccc3)c2)cc1-c1nnc2ccc(Cl)nn12 | 7% | -7% | -5 | 94% (active) | inactive | inactive | inactive | inactive
13 | CCCCCCCN1CC[C@H](NC(=O)Nc2ccnc3ccc(OC)cc23)[C@H](C(=O)OCC)C1 | 73% (active) | 11% | 7 | 101% (active) | inactive | inactive | inactive | inactive
14 | CCN(CC)CCN(Cc1ccc(-c2ccc(C(F)(F)F)cc2)cc1)C(=O)Cn1c(/C=C/c2ccco2)nc(=O)c2ccccc21 | 86% (active) | 28% | -2 | 94% (active) | inactive | inactive | inactive | inactive
15 | Cc1c(CNCCN2CCCCC2)c(C(=O)O)c(C)n1Cc1ccc(Cl)cc1 | 93% (active) | 4% | -6 | 97% (active) | inactive | inactive | inactive | inactive
16 | CC(C)(C)c1nn(-c2ccccc2)c2[nH]c(=O)c(CNC3CCCC3)cc12 | 70% (active) | 7% | 5 | 100% (active) | inactive | inactive | inactive | inactive
17 | CNC(=O)c1cnc(Nc2ccc(N3CCOCC3)cc2)nc1Nc1cccc(O)c1 | 78% (active) | 23% | -2 | 90% (active) | inactive | inactive | inactive | inactive
18 | COC(=O)c1ccc2nc(-c3ccc(C(=O)NC4CCN(Cc5ccccc5)CC4)s3)[nH]c2c1 | 71% (active) | -7% | -4 | 99% (active) | inactive | inactive | inactive | inactive
19 | CSc1ccc2nccc(Nc3ccc(Oc4ccccc4)cc3)c2c1 | 68% (active) | 30% | -7 | 94% (active) | inactive | inactive | inactive | inactive
20 | CCCCNCc1ccc(-c2nc(CN(C(=O)Nc3cc([N+](=O)[O-])ccc3F)C3Cc4ccccc4C3)cs2)cc1 | 13% | 15% | -2 | 87% (active) | inactive | inactive | inactive | inactive

Row | SMILES | growth inhibition [1] | inhibition [2] | inhibition [3] [%] | growth inhibition [4] | outcome [5] | outcome [6] | outcome [7] | outcome [8]
21 | N=C(N)c1ccc(C=CC(=O)NCC(O)CNC(=O)C=Cc2ccc(C(=N)N)cc2)cc1 (stereo not given) | 80% (active) | -14% | -1 | 90% (active) | inactive | inactive | inactive | inactive
22 | CC(C)c1ccc(NC(=O)NC2CCN(CCCCCN(C)C(=O)/C=C/c3ccc(Cl)c(Cl)c3)C2)cc1 (stereo not given) | 3% | 28% | -2 | 99% (active) | inactive | inactive | inactive | inactive
23 | Cc1cc(Nc2ccc(C(C)(C)C)cc2)c2[nH]ncc2n1 | 63% (active) | 31% | 0 | 83% (active) | inactive | inactive | inactive | inactive
24 | O=C(Nc1cccnc1)c1cc(C(=O)Nc2cccnc2)cc([N+](=O)[O-])c1 | 100% (active) | -12% | -2 | 100% (active) | inactive | inactive | inactive | inactive
25 | Cc1cc(OCc2ccccc2)c(OCc2ccccc2)cc1C(O)CN(C)Cc1ccccc1 (stereo not given) | 87% (active) | 14% | -2 | 96% (active) | inactive | inactive | inactive | inactive
26 | CN(C)CCC1CCN(CCS(=O)(=O)c2cccc(Nc3ncc(-c4cccc(F)c4)cn3)c2)CC1 | 12% | 59% (active) | -2 | 96% (active) | inactive | inactive | inactive | inactive
27 | Cc1ccc(Nc2nc(N)c3ccccc3n2)cc1 | 12% | 9% | 8 | 94% (active) | inactive | inactive | inactive | inactive
28 | COc1ccc(CN(C)CCCc2ccc(NC(=O)c3cccc4c(=O)c5cccc(F)c5[nH]c34)cc2)cc1OC | 94% (active) | 100% (active) | 0 | 100% (active) | inactive | inactive | inactive | inactive
29 | COc1ccc(Cc2c(N)nc3nc(N)nc(N)c3c2C)cc1 | 3% | 64% (active) | -8 | 94% (active) | inactive | inactive | inactive | inactive
30 | CC(C)N1CCN(C(=O)c2ccc(CNCCCN3CCN(c4cccc(Cl)c4Cl)CC3)o2)CC1 | 36% | 41% | 1 | 98% (active) | inactive | inactive | inactive | inactive
31 | COc1cccc(-c2cc(C(=O)NC3CCC(N4CCC(c5ccccc5C)CC4)CC3)[nH]n2)c1 (stereo not given) | 58% (active) | 60% (active) | -2 | 99% (active) | inactive | inactive | inactive | inactive
32 | CCCCOc1ccc(-n2c(Nc3ccccc3)nc3cc(S(N)(=O)=O)ccc32)cc1 | 72% (active) | 0% | -6 | 90% (active) | inactive | inactive | inactive | inactive
33 | O=C(CCc1cnc[nH]1)Nc1ccc(-c2ccc(-c3nc4ccccc4[nH]3)cc2)cc1 | 70% (active) | 46% | 0 | 98% (active) | inactive | inactive | inactive | inactive
34 | Cc1nc2nc(N)nc(N)c2c(C)c1Cc1ccccc1 | 0% | 62% (active) | 3 | 95% (active) | inactive | inactive | inactive | inactive
35 | N=C(N)c1ccc(Oc2ccc(C(=N)N)cc2)cc1 | 85% (active) | 18% | -3 | 92% (active) | inactive | inactive | inactive | inactive
36 | CC(C)N1CCN(C(CN2CCN(CCCOc3cccc4ccccc34)CC2)c2ccc(F)cc2)CC1 (stereo not given) | 75% (active) | 54% (active) | 4 | 101% (active) | inactive | inactive | inactive | inactive
37 | COc1ccc2nccc([C@@H](O)CN3CCC(NCc4nc5ccccc5[nH]4)CC3)c2c1 | 2% | 41% | 4 | 92% (active) | inactive | inactive | inactive | inactive
38 | c1ccc(CN2CCC(NCc3ccccc3-c3ccc(CNCc4ccc5c(c4)OCO5)cc3)CC2)cc1 | 49% | 26% | 3 | 102% (active) | inactive | inactive | inactive | inactive
39 | CCOc1ncccc1CN1CCC(N2CCc3cc(NC(=O)c4ccco4)ccc32)C1 (stereo not given) | 94% (active) | 3% | 1 | 90% (active) | inactive | inactive | inactive | inactive
40 | COc1cccc(CN(C(=O)Nc2ccccc2F)[C@H]2C[C@H]3C(=O)Nc4cc(F)ccc4C(=O)N3C2)c1 | 75% (active) | -7% | 3 | 93% (active) | inactive | inactive | inactive | inactive
